Read-out in assay [1]: TIMP metallopeptidase inhibitor 1 (TIMP1), TIMP1 (gene 7076)
The assay is described as follows: BSK_hDFCGF_TIMP1: BioMAP Diversity Plus: hDFCGF Assay for TIMP metallopeptidase inhibitor 1 (TIMP1) Biomarker Activity (AID 2283062). Particulars: primary human foreskin fibroblasts; actives raise or lower the signal. In short, it runs like this: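 Fibroblasts from human foreskin are treated with test chemical and harvested at 24 h. TIMP-1 is quantified by ELISA, and gain or loss of signal is scored against DMSO.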

Read-out in assay [2]: Matrix Metallopeptidase 1 (MMP1), MMP1 (gene 4312)
The assay can be described thus: BSK_hDFCGF_MMP1: BioMAP Diversity Plus: hDFCGF Assay for Matrix Metallopeptidase 1 (MMP1) Biomarker Activity (AID 2283064). The note with it: primary human foreskin fibroblasts; actives raise or lower the signal. In short, it runs like this: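 ELISA read-out of MMP1 from human foreskin fibroblasts (primary skin cells), 24 h post-dose. Gain or loss of signal was fitted bidirectionally versus DMSO negative control; cytotoxicity was checked by SRB in parallel cultures.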

Read-out in assay [3]: Vascular cell adhesion molecule 1 (VCAM1), VCAM1 (gene 7412)
The assay can be described thus: BSK_hDFCGF_VCAM1: BioMAP Diversity Plus: hDFCGF Assay for Vascular cell adhesion molecule 1 (VCAM1) Biomarker Activity (AID 2283065).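 Note: VCAM-1 protein level quantified by ELISA after 24 h chemical exposure.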 Particulars: primary human foreskin fibroblasts; actives raise or lower the signal. In short, it runs like this:
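Cells are dosed, cultured for 24 h, then VCAM-1 is quantified by ELISA; signal increases and decreases are both fitted relative to DMSO.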

Read-out in assay [4]: Plasminogen activator inhibitor-1 (PAI1), SERPINE1 (gene 5054)
The assay can be described thus: BSK_hDFCGF_PAI1: BioMAP Diversity Plus: hDFCGF Assay for Plasminogen activator inhibitor-1 (PAI1) Biomarker Activity (AID 2283066). Particulars: primary human foreskin fibroblasts; actives raise or lower the signal. In short, it runs like this:
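ELISA readout of PAI-1 from primary human skin fibroblast cultures, 24 h after compound addition. Gain or loss of signal was fitted bidirectionally against DMSO baseline.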

Read-out in assay [5]: Intercellular Adhesion Molecule 1 (ICAM1), ICAM1 (gene 3383)
The assay can be described thus: BSK_KF3CT_ICAM1: BioMAP Diversity Plus: KF3CT Assay for Intercellular Adhesion Molecule 1 (ICAM1) Biomarker Activity (AID 2283067). The note with it: primary human keratinocytes with fibroblasts; actives raise or lower the signal. Summed up:
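Dose the keratinocyte/fibroblast co-culture, wait 24 h, measure ICAM-1 by ELISA, then fit increases or decreases against DMSO. Cytotoxicity is checked in parallel cultures by SRB total-protein staining.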

Read-out in assay [6]: Interferon-gamma inducible Protein 10 (IP10), CXCL10 (gene 3627)
The assay can be described thus: BSK_KF3CT_IP10: BioMAP Diversity Plus: KF3CT Assay for Interferon-gamma inducible Protein 10 (IP10) Biomarker Activity (AID 2283068). Particulars: primary human keratinocytes with fibroblasts; actives raise or lower the signal. In short, it runs like this: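 Signal is secreted/surface IP-10 by ELISA in a human primary skin co-culture of keratinocytes and foreskin fibroblasts, taken 24 h post-dosing; DMSO served as negative control.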

Read-out in assay [7]: Interleukin-1 alpha (IL1a), IL1A (gene 3552)
The assay is described as follows: BSK_KF3CT_IL1a: BioMAP Diversity Plus: KF3CT Assay for Interleukin-1 alpha (IL1a) Biomarker Activity (AID 2283070). The note with it: primary human keratinocytes with fibroblasts; actives raise or lower the signal. In short, it runs like this:
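Primary skin co-culture (keratinocytes, foreskin fibroblasts), 24 h exposure; ELISA for IL-1a; bidirectional curve fit vs DMSO.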

Read-out in assay [8]: TIMP metallopeptidase inhibitor 2 (TIMP2), TIMP2 (gene 7077)
The assay can be described thus: BSK_KF3CT_TIMP2: BioMAP Diversity Plus: KF3CT Assay for TIMP metallopeptidase inhibitor 2 (TIMP2) Biomarker Activity (AID 2283071). Particulars: primary human keratinocytes with fibroblasts; actives raise or lower the signal. In short, it runs like this:
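ELISA readout of TIMP-2 in keratinocyte plus foreskin fibroblast co-cultures (human skin primary cells), 24 h post-dose. Gain or loss of signal fitted relative to DMSO.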

Read-out in assay [9]: Transforming growth factor beta 1 (TGFb1), TGFB1 (gene 7040)
The assay is described as follows: BSK_KF3CT_TGFb1: BioMAP Diversity Plus: KF3CT Assay for Transforming growth factor beta 1 (TGFb1) Biomarker Activity (AID 2283072). The note with it: primary human keratinocytes with fibroblasts; actives raise or lower the signal. Summed up: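 Read-out: ELISA for TGF-b1 in keratinocyte/foreskin fibroblast human skin co-culture, 24 h after dosing; bidirectional curve fit vs DMSO baseline; gain or loss of signal scored.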

Read-out in assay [10]: C-C motif chemokine 2 (Homo sapiens) (UniProt P13500)
The assay can be described thus: BSK_KF3CT_MCP1: BioMAP Diversity Plus: KF3CT Assay for Monocyte Chemoattractant Protein 1 (MCP1/CCL2) Biomarker Activity (AID 2283073). Particulars: primary human keratinocytes with fibroblasts; actives raise or lower the signal. Summed up: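 Keratinocytes and foreskin fibroblasts were co-cultured, dosed with chemical, and sampled 24 h later. MCP-1 was quantified by ELISA, and the endpoint was analyzed with bidirectional fitting using DMSO as negative control.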

Read-out in assay [11]: Matrix Metallopeptidase 9 (MMP9), MMP9 (gene 4318)
The assay is described as follows: BSK_KF3CT_MMP9: BioMAP Diversity Plus: KF3CT Assay for Matrix Metallopeptidase 9 (MMP9) Biomarker Activity (AID 2283074).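 Note: MMP9 protein level quantified by ELISA in the co-culture.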 The note with it: primary human keratinocytes with fibroblasts; actives raise or lower the signal. In short, it runs like this: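 ELISA read-out of MMP-9 at 24 h post-dosing in a co-culture of human skin keratinocytes and foreskin fibroblasts. Gain or loss of signal was fitted in both directions against DMSO.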

Read-out in assay [12]: urokinase plasminogen activator (uPA), PLAU (gene 5328)
The assay is described as follows: BSK_KF3CT_uPA: BioMAP Diversity Plus: KF3CT Assay for urokinase plasminogen activator (uPA) Biomarker Activity (AID 2283075). The note with it: primary human keratinocytes with fibroblasts; actives raise or lower the signal. Summed up:
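Skin co-culture (keratinocytes + foreskin fibroblasts), human primary; 24 h post-dose; uPA by ELISA; gain/loss fit vs DMSO baseline.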

Read-out in assay [13]: E-selectin (Homo sapiens) (UniProt P16581)
The assay can be described thus: BSK_LPS_Eselectin: BioMAP Diversity Plus: LPS Assay for Eselectin Biomarker Activity (AID 2283077). The note with it: primary human HUVEC with PBMC; actives raise or lower the signal. Summed up:
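Signal of E-selectin, detected by ELISA, served as the endpoint; cells were umbilical vein endothelium with PBMC, read 24 h after treatment. DMSO defined baseline, and both increases and decreases were fitted.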

Read-out in assay [14]: Interleukin-8 (IL8), CXCL8 (gene 3576)
The assay is described as follows: BSK_LPS_IL8: BioMAP Diversity Plus: LPS Assay for Interleukin-8 (IL8) Biomarker Activity (AID 2283078). The note with it: primary human HUVEC with PBMC; actives raise or lower the signal. Summed up:
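Endothelial cells and PBMC from human donors are co-cultured, treated with chemicals and LPS, then assayed for IL-8 by ELISA after 24 h. Parallel SRB staining (0.1% SRB after 10% TCA fixation, 560 nm) flags cytotoxicity.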

A short description of assay [15]: BSK_LPS_SRB: Viability Assessment in the BioMAP Diversity Plus: LPS Assay (AID 2283079).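 Note: total protein by sulforhodamine B absorbance as a cytotoxicity measure; measured one day after compound addition.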 Particulars: primary human HUVEC with PBMC. Summed up: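 Overt cytotoxicity was gauged by sulforhodamine B total-protein staining in a primary human vascular endothelial and mononuclear cell co-culture 24 h post-dosing. Activity was fitted in both directions relative to DMSO.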

Read-out in assay [16]: Interleukin-1 alpha (IL1a), IL1A (gene 3552)
The assay can be described thus: BSK_LPS_IL1a: BioMAP Diversity Plus: LPS Assay for Interleukin-1 alpha (IL1a) Biomarker Activity (AID 2283080). Particulars: primary human HUVEC with PBMC; actives raise or lower the signal. In short, it runs like this: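 Measured: IL-1 alpha via ELISA at 24 h in LPS-activated human umbilical vein endothelium–PBMC co-culture. Baseline: DMSO, bidirectional fitting.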

Read-out in assay [17]: Monocyte Chemoattractant Protein-1 (MCP1), CCL2 (gene 6347)
The assay can be described thus: BSK_LPS_MCP1: BioMAP Diversity Plus: LPS Assay for Monocyte Chemoattractant Protein-1 (MCP1) Biomarker Activity (AID 2283081).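 Note: secreted MCP-1 protein quantified by ELISA in culture supernatant.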 The note with it: primary human HUVEC with PBMC; actives raise or lower the signal. In short, it runs like this:
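LPS-stimulated HUVEC/PBMC co-culture; chemical, 24 h; MCP-1 by ELISA; bidirectional fit vs DMSO; cytotoxicity via SRB (0.1% stain, 10% TCA fix, 560 nm) in parallel wells.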

Read-out in assay [18]: CD40, CD40 (gene 958)
The assay is described as follows: BSK_LPS_CD40: BioMAP Diversity Plus: LPS Assay for CD40 Biomarker Activity (AID 2283076). The note with it: primary human HUVEC with PBMC; actives raise or lower the signal. Summed up:
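CD40 signal, measured by ELISA, is fitted in both directions relative to DMSO vehicle. The system is an LPS-driven human vascular primary co-culture of endothelial cells and PBMC, sampled 24 h after compound addition.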

Assay [19] can be described thus: BSK_KF3CT_SRB: Viability Assessment in the BioMAP Diversity Plus: KF3CT Assay (AID 2283069). The note with it: primary human keratinocytes with fibroblasts. In short, it runs like this:
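SRB read-out at 560 nm (0.1% stain, TCA-fixed cells) gauges overt cytotoxicity in a human skin keratinocyte–fibroblast co-culture 24 h post-dosing. Signal change was fitted bidirectionally relative to DMSO control.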

This is an account of results in PubChem BioAssay (EPA / NIEHS).

Several values for one entry are separate records, joined by “and”; a condition that tells them apart may be missing. Identical values can stand only once. Where a structure was tested more than once in an assay, its records may differ in their call. Activity calls are given as the source filed them. Rule for the calls: active = hit-call score of the fitted dose curve at least 0.9, where 1 is the maximum; inactive = score below 0.9.

Chain of E-selectin (Homo sapiens) (P16581 whole entry, looked up): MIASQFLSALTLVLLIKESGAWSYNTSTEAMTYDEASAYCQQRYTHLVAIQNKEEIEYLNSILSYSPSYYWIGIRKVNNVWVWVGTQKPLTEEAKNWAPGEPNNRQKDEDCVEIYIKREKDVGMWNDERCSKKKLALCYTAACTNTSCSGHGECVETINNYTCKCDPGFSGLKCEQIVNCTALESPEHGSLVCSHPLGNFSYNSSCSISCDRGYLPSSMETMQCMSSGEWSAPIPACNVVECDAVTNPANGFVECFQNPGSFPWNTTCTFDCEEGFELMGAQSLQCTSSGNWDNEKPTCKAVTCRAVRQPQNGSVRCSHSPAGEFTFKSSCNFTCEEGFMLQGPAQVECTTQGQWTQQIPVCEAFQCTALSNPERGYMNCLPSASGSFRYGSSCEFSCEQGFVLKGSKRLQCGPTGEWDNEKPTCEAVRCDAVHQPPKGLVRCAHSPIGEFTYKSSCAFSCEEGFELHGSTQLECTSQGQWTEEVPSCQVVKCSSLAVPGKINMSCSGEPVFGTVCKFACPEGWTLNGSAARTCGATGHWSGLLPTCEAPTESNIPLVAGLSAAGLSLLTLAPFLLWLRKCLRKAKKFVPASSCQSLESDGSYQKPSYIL

For the compound `O=C(O)C(F)(F)C(F)(F)C(F)(F)C(F)(F)C(F)(F)C(F)(F)C(F)(F)C(F)(F)C(F)(F)F`, the AC50 (as a rule, the concentration giving half of the maximal activity seen) is 35 µM (active) and 22.2 µM (active) and 39.3 µM (active) in assay [1]; 33.3 µM (active) and 26.9 µM (active) and 40.3 µM (active) in assay [2]; 31.2 µM (active) and 17.9 µM (active) and 19.4 µM (active) in [3]; 33.1 µM (active) and 38.3 µM (active) and 47 µM (active) in assay [4]; 36.7 µM (active) and 45.8 µM (active) and 54.9 µM (active) in [5]; 17.3 µM (active) and 46.9 µM (active) and 40.5 µM (active) in [6]. Besides, the AC50 is 33.5 µM (active) and 47.2 µM (active) and 46.8 µM (active) in [7]; 31 µM (active) and 45 µM (active) and 44.7 µM (active) in [8]; 30.8 µM (active) in [9]; 22.7 µM (active) and 27.9 µM (active) and 18.5 µM (active) in [10]; 20 µM (active) and 30.2 µM (active) and 27.5 µM (active) in assay [11]; 31.4 µM (active) and 55 µM (active) and 50.7 µM (active) in assay [12]. Further, the concentration at half-maximal activity (AC50) in [13] was 53.8 µM (active) and 51 µM (active); in assay [14], 46.1 µM (active) and 46.7 µM (active); in assay [15] it was 31.3 µM (active) and 56.6 µM (active) and 54.8 µM (active); in [16], 45.7 µM (active) and 45.5 µM (active); in [17], 33.2 µM (active) and 54.1 µM (active) and 54.5 µM (active). Moreover, the outcome in [13], in [14] and in assay [16] was inactive.
As for `CCCCCCCCCC[N+](C)(C)CCCCCCCCCC`, the AC50 in assay [1] is 2 µM (active); in assay [2], 1.97 µM (active); in assay [3], 3.39 µM (active); in assay [4] it was 1.58 µM (active); in [5], 10.7 µM (active); in assay [6], 6.12 µM (active). In addition, the AC50 is 6.82 µM (active) in [7]; 4.71 µM (active) in assay [8]; 3.03 µM (active) in [9]; 4.69 µM (active) in assay [10]; 4.56 µM (active) in assay [11]; 5.24 µM (active) in [12]. The half-maximal activity concentration (AC50) in assay [18] is 4.27 µM (active); in assay [13], 4.41 µM (active); in assay [14], 5.86 µM (active); in assay [15], 5.32 µM (active); in assay [16], 3.75 µM (active).
As for `CCC(=O)O[C@H]1CC[C@H]2[C@@H]3CCC4=CC(=O)CC[C@]4(C)[C@H]3CC[C@]12C`, the AC50 in [1] is 33.8 µM (active); in [2] it was 35.9 µM (active); in assay [3] it was 31.4 µM (active); in [4] it was 39.1 µM (active); in assay [5] it was 37.5 µM (active); in assay [6], 32.1 µM (active). The concentration at half-maximal activity (AC50) was 36.3 µM (active) in [19]; 32.7 µM (active) in assay [7]; 30.7 µM (active) in assay [8]; 32.4 µM (active) in assay [11]; 32.5 µM (active) in [12]; 29.4 µM (active) in assay [13]. In addition, the AC50 in [14] was 26.5 µM (active); in assay [16] it was 31.9 µM (active); in [17], 25.5 µM (active). In assay [10], the outcome was inactive.
